Screening data deposited in PubChem BioAssay by National Center for Advancing Translational Sciences (NCATS).
D2 PAM-1: human D2 receptor positive allosteric modulation | P14416 | DiscoveRx D2 beta-arrestin cells, luminescence, 90 min; 100% = 57 uM dopamine signal | 0.23% of 360,000 active | potentiation, % (test concentration not listed); in the data active = potentiation above about 50%
Target sequence (P14416 whole entry, looked up): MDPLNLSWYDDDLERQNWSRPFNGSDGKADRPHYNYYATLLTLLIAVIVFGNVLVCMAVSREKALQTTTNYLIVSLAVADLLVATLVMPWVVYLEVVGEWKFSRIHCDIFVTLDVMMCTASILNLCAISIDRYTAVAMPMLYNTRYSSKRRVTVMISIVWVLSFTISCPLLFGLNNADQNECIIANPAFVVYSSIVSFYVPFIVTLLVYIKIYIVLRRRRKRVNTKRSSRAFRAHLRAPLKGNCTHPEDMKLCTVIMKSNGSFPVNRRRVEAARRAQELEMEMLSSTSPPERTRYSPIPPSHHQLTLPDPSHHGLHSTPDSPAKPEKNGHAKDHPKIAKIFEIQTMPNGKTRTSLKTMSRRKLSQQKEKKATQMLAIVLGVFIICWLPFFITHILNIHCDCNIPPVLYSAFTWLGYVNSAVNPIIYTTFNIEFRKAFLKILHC
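PathHunter D2 cells, attached overnight at 37 deg C, received compound in DMSO plus dopamine at EC20 (50 nM final) for 90 min at 37 deg C. Beta-arrestin recruitment was read as luminescence after 1 h with detection reagent at ambient temperature.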
D2 PAM-2: D2 dopamine receptor (human) potentiation | AID 485347 | potentiation, % at 10 µM | HEK293 T-REx D2, calcium flux, EC20 dopamine potentiation | P14416 | 0.34% of 340,000 active;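 active = potentiation over 3 SD above the plate norm, cut at about 30% in these data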
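Potentiation of an EC20 dopamine calcium response is measured in a force-coupled, tetracycline-inducible Hek293 Trex D2 line. Compound-only kinetic reads over 180 s flag agonists before dopamine addition.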
D2 antagonist: antagonizes the human D2 dopamine receptor; P14416; HEK293 TREx D2 cells, calcium flux, dopamine EC80; inhibition, % at 10 µM; 2% of 340,000 active; AID 485344; in the data active = inhibition above about 30%; inactive = below that, where a call was filed
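In this primary screen, negative modulation is detected by tracking calcium flux after an EC80 dopamine challenge in inducible HEK293 T-REx D2 cells preexposed to test compound for 180 s.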
D2 ag-1: agonists of human D2 dopamine receptor. P14416. 0.53% of 340,000 active. activation, % at 2 µM. HEK293 T-REx D2 cells, calcium flux agonist mode;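 active = activation over 3 SD above normal in the single-dose calcium agonist read, cut at about 30% in these data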
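Agonism scored from kinetic calcium signal (1 read/sec, 180 s) following compound pin transfer, after a 10 s baseline. Cells: HEK293 Trex line expressing inducible D2 receptor coupled to calcium, dye-loaded after overnight culture at 30 C.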
D2 ag-2: agonists of human D2 dopamine receptor (beta-arrestin); P14416; DiscoveRx PathHunter D2 beta-arrestin, luminescence, 90 min; 100% = 57 uM dopamine signal; activation, % (no concentration beside the values); 0.084% of 360,000 active; AID 624465; in the data active = activation above about 40%
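Agonist mode: compounds alone added to overnight-plated D2 PathHunter cells for 90 min at 37 C, with 57 uM final dopamine (EC100) defining full response. Beta-arrestin recruitment detected by chemiluminescent reagent, read after 1 h at ambient temperature.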
A number is an active result; 0 = inactive; - = no result given. An excerpt weighted towards active compounds, which were near 2.4% of everything screened.

SMILES	D2 PAM-1	D2 PAM-2	D2 antagonist	D2 ag-1	D2 ag-2
CCN(CC)C(=O)Cn1c(SCCOc2ccc(Cl)cc2)nc2ccccc21	-	0	-	0	-
COC(=O)c1c(-c2cccs2)csc1NC(=O)c1ccc(C)cc1	-	0	-	0	-
Cc1ccc(Cl)cc1NC(=O)C(=O)NCC(c1cccnc1)N1CCc2ccccc21 (stereo not given)	-	0	-	0	-
CCn1cc2nc(SCC(=O)Nc3ccc(F)cc3F)n(Cc3ccccc3)c(=O)c2n1	0	0	32	0	0
O=C(NCc1ccc(Cl)cc1)C1CCN(c2cnccn2)CC1	0	0	0	0	0
Cc1ccc(C2(C(F)(F)F)NC(=O)N3C(=C2C#N)Nc2ccccc23)cc1 (stereo not given)	0	0	0	0	0
COc1cccc(Oc2nc(-c3ccccc3O)nc3ccccc23)c1	0	0	43	0	0
O=C(Nc1ccc2c(c1)C(=O)OC2)c1ccc(C(F)(F)F)cc1	0	0	33.7	0	0
CCOC(=O)c1c(C)[nH]c(C(=O)C(C)Sc2ccc(Cl)cc2)c1C (stereo not given)	0	32.0	0	0	0
COc1cccc(C(=O)NC2CC3CCCC(C2)N3CC(=O)Nc2ccccc2C(F)(F)F)c1 (stereo not given)	0	0	0	0	0
CCOC(=O)CCCSc1nnc(CCCCCN2C(=O)c3cccc4cccc(c34)C2=O)o1	0	0	0	0	0
O=C(CC(NC(=O)c1ccccc1Cl)c1ccccc1)Nc1ccc2c(c1)OCO2 (stereo not given)	0	-	-	-	0
N#Cc1cccc(Oc2ccc(S(=O)(=O)N3CCCC3)cn2)c1	0	0	35.2	0	0
CCN(c1ccccc1)c1ccc2cc(S(=O)(=O)N3CCCC3)ccc2n1	-	-	-	0	-
CC(C)c1[nH]nc2c1C1(CCN(Cc3ccccc3)CC1)C(C#N)=C(N)O2	0	0	39.6	0	0
CN(C1=NC(=O)C(CC(=O)Nc2ccc(Br)cc2)S1)c1ccc(O)cc1 (stereo not given)	0	0	40.4	0	0
CSc1cccc(CN2CCN(CCC(C)C)C(CCO)C2)c1 (stereo not given)	0	0	59	0	0
CCc1ccc(NC(=O)CN(c2ccc(Cl)cc2)S(=O)(=O)c2ccsc2C(=O)OC)cc1	-	0	-	-	-
CCN(CC)c1nn2c(=O)c(C(=O)NCc3cccc(OC)c3OC)cnc2s1	-	0	-	0	-
Cc1ccc(NC(=S)N2CCC(c3ccccc3)C2)c(Cl)c1 (stereo not given)	0	0	30	0	0
CCCCCn1c(Sc2ccccc2)nc2c1c(=O)[nH]c(=O)n2C	0	0	31.4	0	0
CCOC(=O)c1sc(NC(=O)CSc2nc(C)cc(C)n2)c(C#N)c1C	0	0	0	0	0
CCOc1ccc(/C=C/c2nc(C#N)c(NC3CCCCC3)o2)cc1	-	0	-	0	-
O=C(NN=C1CCCC1)c1ccn[nH]1	0	0	41.7	0	0
CCCN1C(=O)/C(=C/c2ccc(N3CCCC3)c(C)c2)NC1=S	0	-	-	-	0
SMILES	D2 PAM-1	D2 PAM-2	D2 antagonist	D2 ag-1	D2 ag-2
COc1ccccc1N1CCN(C(=O)c2cc3c(=O)n(Cc4ccco4)ccc3nc2C)CC1	-	0	-	0	-
Cc1ccc(-c2nc3cccnc3s2)cc1NC(=O)Cc1ccccc1	-	0	-	0	-
CCCOc1ccc(/C=C2\SC(N)=NC2=O)cc1OC	0	0	66	0	0
OC(C#CCN1CCCCCC1)(c1ccccc1)c1cccnc1 (stereo not given)	0	0	58	0	0
CCOc1nc(NCCO)nc(NCCC2=CCCCC2)n1	0	49	0	0	0
COc1ccc(C(CNC(=O)COc2ccccc2C)N2CCCCC2)cc1 (stereo not given)	0	0	0	0	0
O=C1N/C(=N/Nc2ccccc2)S/C1=C\c1ccccc1	54.6	0	0	0	0
COc1ccccc1C(=O)NNC(=O)c1ccc2ccccc2c1	67	0	0	0	0
